# Measured values from publication PMC11006913.
# Substitutions are numbered along the chain they refer to.
# Tests used:
# Assay in all cases: PBM; 200 nM protein, PBS
# Conditions in all cases: dsDNA, one strand shown
# [1] = molecular target: NKX2-5 (Homo sapiens, UniProt P52952 125-210, R139K)
# [2] = molecular target: HOXC9 (Homo sapiens, UniProt P31274 178-260, K195R)
# [3] = molecular target: T1, PAX4 (Homo sapiens, UniProt O43316 9-242, R200K)
# T1 sequence: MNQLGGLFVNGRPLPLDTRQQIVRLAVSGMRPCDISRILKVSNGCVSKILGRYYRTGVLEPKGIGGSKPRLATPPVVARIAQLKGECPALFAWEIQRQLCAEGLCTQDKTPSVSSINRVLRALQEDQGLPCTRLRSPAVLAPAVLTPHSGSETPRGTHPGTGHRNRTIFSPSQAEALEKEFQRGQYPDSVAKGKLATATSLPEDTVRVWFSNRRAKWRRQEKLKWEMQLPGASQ
# [4] = molecular target: T2, PAX4 (Homo sapiens, UniProt O43316 9-242)
# T2 sequence: T1 sequence with K192R
# [5] = molecular target: HOXA2 (Homo sapiens, UniProt O43364 129-215, R185T)
# Sequence of HOXA2 (Homo sapiens, UniProt O43364 129-215, R185T) (O43364 129-215 R185T): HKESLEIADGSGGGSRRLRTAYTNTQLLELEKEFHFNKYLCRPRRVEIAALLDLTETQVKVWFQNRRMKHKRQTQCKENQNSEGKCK
# [6] = molecular target: HOXC9 (Homo sapiens, UniProt P31274 178-260)
# Sequence of HOXC9 (Homo sapiens, UniProt P31274 178-260) (P31274 178-260): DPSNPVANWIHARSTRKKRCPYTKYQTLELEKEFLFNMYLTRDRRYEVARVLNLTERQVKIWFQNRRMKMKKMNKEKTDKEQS
# [7] = molecular target: MSX2 (Homo sapiens, UniProt P35548 130-214, R199I)
# Sequence of MSX2 (Homo sapiens, UniProt P35548 130-214, R199I) (P35548 130-214 R199I): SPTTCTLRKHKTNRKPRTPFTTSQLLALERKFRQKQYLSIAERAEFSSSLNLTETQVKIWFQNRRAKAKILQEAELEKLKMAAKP
# [8] = molecular target: T3, PAX4 (Homo sapiens, UniProt O43316 9-242, R200Q)
# T3 sequence: T1 sequence with K192Q
# [9] = molecular target: HOXC9 (Homo sapiens, UniProt P31274 178-260, R193K)
# Sequence of HOXC9 (Homo sapiens, UniProt P31274 178-260, R193K) (P31274 178-260 R193K): as the sequence (P31274 178-260) above, with R16K counted along it
# [10] = molecular target: HOXA2 (Homo sapiens, UniProt O43364 129-215, R185K)
# Sequence of HOXA2 (Homo sapiens, UniProt O43364 129-215, R185K) (O43364 129-215 R185K): as the sequence (O43364 129-215 R185T) above, with T57K counted along it
# [11] = molecular target: T4, PAX4 (Homo sapiens, UniProt O43316 9-242, F177V)
# T4 sequence: T1 sequence with F169V, K192R
# [12] = molecular target: MSX2 (Homo sapiens, UniProt P35548 130-214)
# Sequence of MSX2 (Homo sapiens, UniProt P35548 130-214) (P35548 130-214): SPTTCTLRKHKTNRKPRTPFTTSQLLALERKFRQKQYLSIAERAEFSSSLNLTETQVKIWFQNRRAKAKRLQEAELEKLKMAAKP
# [13] = molecular target: T5, PAX4 (Homo sapiens, UniProt O43316 9-242, F177Y)
# T5 sequence: T1 sequence with F169Y, K192R
# [14] = molecular target: VAX1 (Homo sapiens, UniProt Q5SQQ9 86-172)
# Sequence of VAX1 (Homo sapiens, UniProt Q5SQQ9 86-172) (Q5SQQ9 86-172): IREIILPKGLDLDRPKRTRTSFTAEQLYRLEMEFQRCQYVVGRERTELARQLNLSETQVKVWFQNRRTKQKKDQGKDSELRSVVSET
# [15] = molecular target: HOXC9 (Homo sapiens, UniProt P31274 178-260, R222W)
# Sequence of HOXC9 (Homo sapiens, UniProt P31274 178-260, R222W) (P31274 178-260 R222W): as the sequence (P31274 178-260) above, with R45W counted along it
# [16] = molecular target: MSX2 (Homo sapiens, UniProt P35548 130-214, F161Y)
# Sequence of MSX2 (Homo sapiens, UniProt P35548 130-214, F161Y) (P35548 130-214 F161Y): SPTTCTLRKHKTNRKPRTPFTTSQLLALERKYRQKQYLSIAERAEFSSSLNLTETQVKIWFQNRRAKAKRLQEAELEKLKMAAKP
# [17] = molecular target: VAX1 (Homo sapiens, UniProt Q5SQQ9 86-172, T142I)
# Sequence of VAX1 (Homo sapiens, UniProt Q5SQQ9 86-172, T142I) (Q5SQQ9 86-172 T142I): as the sequence (Q5SQQ9 86-172) above, with T57I counted along it
# [18] = molecular target: T6, PAX4 (Homo sapiens, UniProt O43316 9-242, R227W)
# T6 sequence: T1 sequence with K192R, R219W
# [19] = molecular target: HOXA2 (Homo sapiens, UniProt O43364 129-215, Y150S)
# Sequence of HOXA2 (Homo sapiens, UniProt O43364 129-215, Y150S) (O43364 129-215 Y150S): as the sequence (O43364 129-215 R185T) above, with Y22S, T57R counted along it
# [20] = molecular target: NKX3-2 (Homo sapiens, UniProt P78367 192-278, P234S)
# Sequence of NKX3-2 (Homo sapiens, UniProt P78367 192-278, P234S) (P78367 192-278 P234S): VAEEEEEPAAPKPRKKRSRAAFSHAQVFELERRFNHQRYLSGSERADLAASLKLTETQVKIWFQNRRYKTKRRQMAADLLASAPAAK
# [21] = molecular target: HOXA2 (Homo sapiens, UniProt O43364 129-215)
# Sequence of HOXA2 (Homo sapiens, UniProt O43364 129-215) (O43364 129-215): as the sequence (O43364 129-215 R185T) above, with T57R counted along it
# [22] = molecular target: VAX1 (Homo sapiens, UniProt Q5SQQ9 86-172, K157R)
# Sequence of VAX1 (Homo sapiens, UniProt Q5SQQ9 86-172, K157R) (Q5SQQ9 86-172 K157R): as the sequence (Q5SQQ9 86-172) above, with K72R counted along it
# [23] = molecular target: NKX2-5 (Homo sapiens, UniProt P52952 125-210)
# Sequence of NKX2-5 (Homo sapiens, UniProt P52952 125-210) (P52952 125-210): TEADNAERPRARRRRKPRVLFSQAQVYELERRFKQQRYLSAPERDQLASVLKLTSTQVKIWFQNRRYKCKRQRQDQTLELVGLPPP
# [24] = molecular target: NKX3-2 (Homo sapiens, UniProt P78367 192-278)
# Sequence of NKX3-2 (Homo sapiens, UniProt P78367 192-278) (P78367 192-278): as the sequence (P78367 192-278 P234S) above, with S43P counted along it
# [25] = molecular target: T7, NKX2-6 (Homo sapiens, UniProt A6NCS4 118-204, R150C)
# T7 sequence: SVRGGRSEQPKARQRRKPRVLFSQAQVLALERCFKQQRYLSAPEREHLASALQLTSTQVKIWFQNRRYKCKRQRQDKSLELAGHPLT
# [26] = molecular target: ALX1 (Homo sapiens, UniProt Q15699 118-204, L144V)
# Sequence of ALX1 (Homo sapiens, UniProt Q15699 118-204, L144V) (Q15699 118-204 L144V): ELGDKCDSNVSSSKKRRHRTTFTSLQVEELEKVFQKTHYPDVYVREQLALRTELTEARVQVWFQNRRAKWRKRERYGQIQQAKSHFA
# [27] = molecular target: T8, NKX2-6 (Homo sapiens, UniProt A6NCS4 118-204)
# T8 sequence: T7 sequence with C33R
# [28] = molecular target: T9, NKX2-4 (Homo sapiens, UniProt Q9H2Z4 175-261, R246Q)
# T9 sequence: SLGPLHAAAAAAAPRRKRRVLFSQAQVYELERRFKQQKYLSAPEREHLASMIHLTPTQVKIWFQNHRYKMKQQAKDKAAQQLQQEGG
# [29] = molecular target: T10, NKX2-6 (Homo sapiens, UniProt A6NCS4 118-204, F151L)
# T10 sequence: T7 sequence with C33R, F34L
# [30] = molecular target: ALX1 (Homo sapiens, UniProt Q15699 118-204)
# Sequence of ALX1 (Homo sapiens, UniProt Q15699 118-204) (Q15699 118-204): as the sequence (Q15699 118-204 L144V) above, with V27L counted along it
# [31] = molecular target: HOXA4 (Homo sapiens, UniProt Q00056 201-287, W262R)
# Sequence of HOXA4 (Homo sapiens, UniProt Q00056 201-287, W262R) (Q00056 201-287 W262R): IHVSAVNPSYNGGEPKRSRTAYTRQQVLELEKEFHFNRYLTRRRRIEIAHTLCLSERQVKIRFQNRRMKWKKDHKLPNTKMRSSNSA
# [32] = molecular target: HOXA4 (Homo sapiens, UniProt Q00056 201-287, R217L)
# Sequence of HOXA4 (Homo sapiens, UniProt Q00056 201-287, R217L) (Q00056 201-287 R217L): as the sequence (Q00056 201-287 W262R) above, with R17L, R62W counted along it
# [33] = molecular target: HOXA4 (Homo sapiens, UniProt Q00056 201-287)
# Sequence of HOXA4 (Homo sapiens, UniProt Q00056 201-287) (Q00056 201-287): as the sequence (Q00056 201-287 W262R) above, with R62W counted along it
# [34] = molecular target: HOXA4 (Homo sapiens, UniProt Q00056 201-287, W262F)
# Sequence of HOXA4 (Homo sapiens, UniProt Q00056 201-287, W262F) (Q00056 201-287 W262F): as the sequence (Q00056 201-287 W262R) above, with R62F counted along it
# Sequence of NKX2-5 (Homo sapiens, UniProt P52952 125-210, R139K) (P52952 125-210 R139K): as the sequence (P52952 125-210) above, with R15K counted along it
# Sequence of HOXC9 (Homo sapiens, UniProt P31274 178-260, K195R) (P31274 178-260 K195R): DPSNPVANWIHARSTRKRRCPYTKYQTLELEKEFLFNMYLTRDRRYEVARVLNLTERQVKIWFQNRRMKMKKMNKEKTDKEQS
sequence,measurement,setting,value
AGCCCGGG,binding signal,[1],"8.84 upbm affinity estimate (log intensity, higher = more binding, comparable within an allelic series)"
same,binding signal,[2],"9.48 upbm affinity estimate (log intensity, higher = more binding, comparable within an allelic series)"
same,binding signal,[3],"9.12 upbm affinity estimate (log intensity, higher = more binding, comparable within an allelic series)"
same,binding signal,[4],"8.95 upbm affinity estimate (log intensity, higher = more binding, comparable within an allelic series)"
same,binding signal,[5],"7.03 upbm affinity estimate (log intensity, higher = more binding, comparable within an allelic series)"
same,binding signal,[6],"9.82 upbm affinity estimate (log intensity, higher = more binding, comparable within an allelic series)"
same,binding signal,[7],"9.38 upbm affinity estimate (log intensity, higher = more binding, comparable within an allelic series)"
same,binding signal,[8],"9.17 upbm affinity estimate (log intensity, higher = more binding, comparable within an allelic series)"
same,binding signal,[9],"9.63 upbm affinity estimate (log intensity, higher = more binding, comparable within an allelic series)"
same,binding signal,[10],"10.2 upbm affinity estimate (log intensity, higher = more binding, comparable within an allelic series)"
same,binding signal,[11],"9.12 upbm affinity estimate (log intensity, higher = more binding, comparable within an allelic series)"
same,binding signal,[12],"9.25 upbm affinity estimate (log intensity, higher = more binding, comparable within an allelic series)"
same,binding signal,[13],"9.07 upbm affinity estimate (log intensity, higher = more binding, comparable within an allelic series)"
same,binding signal,[14],"6.75 upbm affinity estimate (log intensity, higher = more binding, comparable within an allelic series)"
same,binding signal,[15],"9.71 upbm affinity estimate (log intensity, higher = more binding, comparable within an allelic series)"
same,binding signal,[16],"9.37 upbm affinity estimate (log intensity, higher = more binding, comparable within an allelic series)"
same,binding signal,[17],"6.9 upbm affinity estimate (log intensity, higher = more binding, comparable within an allelic series)"
same,binding signal,[18],"9.13 upbm affinity estimate (log intensity, higher = more binding, comparable within an allelic series)"
same,binding signal,[19],"10.4 upbm affinity estimate (log intensity, higher = more binding, comparable within an allelic series)"
same,binding signal,[20],"10.4 upbm affinity estimate (log intensity, higher = more binding, comparable within an allelic series)"
same,binding signal,[21],"7.06 upbm affinity estimate (log intensity, higher = more binding, comparable within an allelic series)"
same,binding signal,[22],"6.72 upbm affinity estimate (log intensity, higher = more binding, comparable within an allelic series)"
same,binding signal,[23],"8.8 upbm affinity estimate (log intensity, higher = more binding, comparable within an allelic series)"
same,binding signal,[24],"10.3 upbm affinity estimate (log intensity, higher = more binding, comparable within an allelic series)"
CGCACTTA,binding signal,[1],"12.6 upbm affinity estimate (log intensity, higher = more binding, comparable within an allelic series)"
same,binding signal,[25],"11.8 upbm affinity estimate (log intensity, higher = more binding, comparable within an allelic series)"
same,binding signal,[26],"8.31 upbm affinity estimate (log intensity, higher = more binding, comparable within an allelic series)"
same,binding signal,[27],"13.5 upbm affinity estimate (log intensity, higher = more binding, comparable within an allelic series)"
same,binding signal,[28],"12.9 upbm affinity estimate (log intensity, higher = more binding, comparable within an allelic series)"
same,binding signal,[29],"10.9 upbm affinity estimate (log intensity, higher = more binding, comparable within an allelic series)"
same,binding signal,[20],"12.6 upbm affinity estimate (log intensity, higher = more binding, comparable within an allelic series)"
same,binding signal,[30],"8.83 upbm affinity estimate (log intensity, higher = more binding, comparable within an allelic series)"
same,binding signal,[23],"12.5 upbm affinity estimate (log intensity, higher = more binding, comparable within an allelic series)"
same,binding signal,[24],"12.7 upbm affinity estimate (log intensity, higher = more binding, comparable within an allelic series)"
CAGCCCCC,binding signal,[1],"8.75 upbm affinity estimate (log intensity, higher = more binding, comparable within an allelic series)"
same,binding signal,[31],"9.74 upbm affinity estimate (log intensity, higher = more binding, comparable within an allelic series)"
same,binding signal,[32],"9.65 upbm affinity estimate (log intensity, higher = more binding, comparable within an allelic series)"
same,binding signal,[33],"9.71 upbm affinity estimate (log intensity, higher = more binding, comparable within an allelic series)"
same,binding signal,[14],"7.33 upbm affinity estimate (log intensity, higher = more binding, comparable within an allelic series)"
same,binding signal,[17],"7.4 upbm affinity estimate (log intensity, higher = more binding, comparable within an allelic series)"
same,binding signal,[34],"9.62 upbm affinity estimate (log intensity, higher = more binding, comparable within an allelic series)"
same,binding signal,[22],"7.13 upbm affinity estimate (log intensity, higher = more binding, comparable within an allelic series)"
same,binding signal,[23],"8.67 upbm affinity estimate (log intensity, higher = more binding, comparable within an allelic series)"
